# Test results published in PubChem BioAssay (Tox21).
# Where “and” joins values, the source holds several entries; their conditions need not be identical. Identical values can stand only once. Values without a mark were called inactive. Records with an inconclusive call do not appear. A call without a number means that no potency is given here. Calls of active or inactive are those of the source. Unless noted, calls follow the shape of the dose curve; as a rule, active = well fitted curve in the direction sought with a large enough effect in the repeat runs; inconclusive = weak or mixed curves; inactive = no such curve, though single readings can be large; an effect the other way counts as inactive or inconclusive.
# What was measured:
# [1] = qHTS assay to identify small molecule antagonists of the estrogen related receptor (ERR) signaling pathway from Tox21 library - cell viability counter screen (AID 1224834); also: nearly all actives have a fitted effect of over 30% in size
# How it was run: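 In this quantitative HTS format, ERR cells receive compounds in DMSO and are incubated for 17.5 h at 37 C. Live-cell protease activity is then detected with CellTiter-Fluor.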
# [2] = target: Luciferin 4-monooxygenase (Photinus pyralis) (UniProt P08659); assay: qHTS assay to identify small molecule inhibitors of firefly luciferase (AID 1224835); also: nearly all actives have a fitted effect of over 25% in size
# Luciferin 4-monooxygenase (Photinus pyralis), sequence (P08659 whole entry, looked up): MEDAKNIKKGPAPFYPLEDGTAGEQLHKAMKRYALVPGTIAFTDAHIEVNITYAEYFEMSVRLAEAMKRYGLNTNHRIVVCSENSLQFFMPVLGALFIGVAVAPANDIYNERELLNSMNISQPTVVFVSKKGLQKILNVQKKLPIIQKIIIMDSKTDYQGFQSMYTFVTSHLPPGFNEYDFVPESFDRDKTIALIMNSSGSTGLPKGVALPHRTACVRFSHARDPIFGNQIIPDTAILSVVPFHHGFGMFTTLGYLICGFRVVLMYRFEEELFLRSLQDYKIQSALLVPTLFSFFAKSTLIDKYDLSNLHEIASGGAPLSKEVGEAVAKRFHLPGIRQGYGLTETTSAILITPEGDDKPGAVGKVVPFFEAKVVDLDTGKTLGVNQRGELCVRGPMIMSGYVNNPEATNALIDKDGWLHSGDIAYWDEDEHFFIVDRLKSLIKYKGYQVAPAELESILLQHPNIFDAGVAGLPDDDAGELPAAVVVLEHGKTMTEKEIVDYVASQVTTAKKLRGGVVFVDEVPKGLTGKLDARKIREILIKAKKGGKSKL
# How it was run: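 Quantitative HTS format; KM concentrations of both substrates. Purified P. pyralis FLuc activity quantified from luminescence images.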
# [3] = qHTS assay to identify small molecule agonists of the constitutive androstane receptor (CAR) signaling pathway - cell viability counter screen (AID 1224836); also: nearly all actives have a fitted effect of over 45% in size; also: potency is read from the fitted curve at half-maximal effect
# How it was run: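 Fluorescence from CellTiter-Fluor indicates live cells after 23 h exposure. The human hepatoma line expresses hCAR and a CYP2B6-2.2kb reporter. Incubation medium contains 0.75 uM PK11195 (final).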
# [4] = qHTS assay to identify small molecule antagonists of the constitutive androstane receptor (CAR) signaling pathway - cell viability counter screen (AID 1224837); also: nearly all actives have a fitted effect of over 45% in size; also: potency is read from the fitted curve at half-maximal effect
# How it was run: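 In quantitative HTS format, compounds at 15 concentrations were applied to HepG2 cells double-transfected with hCAR and CYP2B6-2.2kb under 50 nM CITCO stimulation; live-cell protease activity was read after 23 hr via CellTiter-Fluor.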
# [5] = target: Nuclear receptor subfamily 1 group I member 3 (Homo sapiens) (UniProt Q14994); assay: qHTS assay to identify small molecule antagonists of the constitutive androstane receptor (CAR) signaling pathway (AID 1224838); also: nearly all actives have a fitted effect of over 40% in size
# Nuclear receptor subfamily 1 group I member 3 (Homo sapiens), sequence (Q14994 whole entry, looked up): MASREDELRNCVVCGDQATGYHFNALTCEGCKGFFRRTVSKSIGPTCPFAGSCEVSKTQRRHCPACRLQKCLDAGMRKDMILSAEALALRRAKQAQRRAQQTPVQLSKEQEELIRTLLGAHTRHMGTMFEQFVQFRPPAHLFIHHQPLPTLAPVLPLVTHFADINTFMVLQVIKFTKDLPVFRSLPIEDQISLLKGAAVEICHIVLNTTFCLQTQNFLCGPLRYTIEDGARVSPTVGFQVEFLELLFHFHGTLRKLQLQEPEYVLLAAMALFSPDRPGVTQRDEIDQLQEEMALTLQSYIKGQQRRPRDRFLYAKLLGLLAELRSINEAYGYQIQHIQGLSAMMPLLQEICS
# How it was run: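 CITCO-stimulated (50 nM final) HepG2 cells stably transfected with hCAR and CYP2B6-2.2kb luciferase were exposed to compounds at 15 concentrations for 24 h at 37 C/5% CO2. A luciferase reagent was added and luminescence recorded after 30 min.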
# [6] = target: Nuclear receptor subfamily 1 group I member 3 (Homo sapiens) (UniProt Q14994); assay: qHTS assay to identify small molecule agonists of the constitutive androstane receptor (CAR) signaling pathway (AID 1224839);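 also: HepG2 cells stably carrying human CAR and a CYP2B6 luciferase reporter; nearly all actives have a fitted effect of over 15% in size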
# How it was run: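 Stable hCAR/CYP2B6-2.2kb HepG2 line in DMEM with 10% FBS; compounds (15 concentrations) and 0.75 uM PK11195 final, 24 h at 37 C/5% CO2, then ONE-Glo luminescence after 30 min.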
# [7] = qHTS assay to identify small molecule antagonists of the estrogen related receptor signaling pathway with the pleiotropic PPARgamma coactivator (PGC) from Tox21 10K library - cell viability counter screen (AID 1224840; active = well fitted cell-killing curve with a large enough effect in the repeat runs, not every such curve was filed as active; also: nearly all actives have a fitted effect of over 40% in size; also: potency is read from the fitted curve at half-maximal effect)
# How it was run: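 Viability counter screen, PGC/ERR cells: 17.5 h compound exposure at 37 C, CellTiter-Fluor fluorescence endpoint.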
# [8] = target: Thyrotropin receptor (Homo sapiens) (UniProt P16473); assay: qHTS assay to identify small molecule agonists of the thyroid stimulating hormone receptor (TSHR) signaling pathway (AID 1224843; calls by dose curve; also: nearly all actives have a fitted effect of over 45% in size)
# Thyrotropin receptor (Homo sapiens), sequence (P16473 whole entry, looked up): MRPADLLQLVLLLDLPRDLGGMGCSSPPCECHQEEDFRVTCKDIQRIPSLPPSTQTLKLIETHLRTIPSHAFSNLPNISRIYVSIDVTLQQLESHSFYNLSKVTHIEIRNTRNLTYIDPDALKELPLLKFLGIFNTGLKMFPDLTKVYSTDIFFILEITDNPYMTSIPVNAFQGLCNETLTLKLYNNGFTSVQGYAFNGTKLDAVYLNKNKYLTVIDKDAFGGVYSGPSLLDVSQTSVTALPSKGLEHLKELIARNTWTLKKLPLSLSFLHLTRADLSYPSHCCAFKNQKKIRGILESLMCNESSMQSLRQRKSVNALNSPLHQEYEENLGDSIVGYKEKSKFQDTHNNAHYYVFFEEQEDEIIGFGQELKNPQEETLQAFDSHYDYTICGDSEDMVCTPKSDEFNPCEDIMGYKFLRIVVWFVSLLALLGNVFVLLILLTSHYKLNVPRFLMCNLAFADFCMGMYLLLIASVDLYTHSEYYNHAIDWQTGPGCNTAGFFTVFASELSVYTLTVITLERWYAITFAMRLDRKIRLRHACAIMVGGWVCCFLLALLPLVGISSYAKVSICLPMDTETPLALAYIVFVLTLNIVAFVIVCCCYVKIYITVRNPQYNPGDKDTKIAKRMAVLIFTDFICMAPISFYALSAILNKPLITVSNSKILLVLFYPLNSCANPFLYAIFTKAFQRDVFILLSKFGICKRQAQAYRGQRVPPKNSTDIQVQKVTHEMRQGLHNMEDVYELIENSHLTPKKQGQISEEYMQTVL
# How it was run: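 Compounds are titrated over 15 concentrations, in triplicate, onto TSHR-HEK293 cells seeded at 800/well. Plates sit 30 min at room temperature before cAMP-d2 and anti-cAMP cryptate are added; signal is read after a further hour.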
# [9] = qHTS assay to identify small molecule agonists of the hypoxia (HIF-1) signaling pathway - cell viability counter screen (AID 1224844; calls by dose curve; also: nearly all actives have a fitted effect of over 50% in size)
# How it was run: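 Same wells as the HIF-1 reporter screen; ME-180 cells carrying HRE-bla, 17 hr treatment at 37C; CellTiter-Glo luminescence read after 30 min at room temperature.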
# [10] = qHTS assay to identify small molecule agonists of H2AX (AID 1224845; active = well fitted activation curve with a large enough effect in the signal ratio in the repeat runs, not every such curve was filed as active; the % refers to the signal ratio)
# How it was run: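 Wild-type CHO-K1 cells plated overnight, then exposed 3 hr at 37C to compounds at 15 concentrations (0.76% DMSO). Lysed, then HTRF anti-pH2AX(S139)-cryptate/anti-H2AX-d2 detection after 24 hr at room temperature; emissions 665 and 620 nm.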
# [11] = qHTS assay to identify small molecule agonists of the hypoxia (HIF-1) signaling pathway (AID 1224846; active = well fitted activation curve with a large enough effect in the signal ratio in the repeat runs, not every such curve was filed as active; the % refers to the signal ratio)
# How it was run: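 In ME-180 cells bearing an HRE-bla construct, 17 h treatment with DMSO-dissolved compounds at 37C was followed by CCF4-AM loading to quantify reporter induction.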
# [12] = qHTS assay to identify small molecule agonists of H2AX - cell viability counter screen (AID 1224847; calls by dose curve; also: top concentration of the series differs between compounds; nearly all actives have a fitted effect of over 30% in size)
# How it was run: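 Viability of CHO-K1 (wild type) cells after 3 hr compound exposure was measured by CellTiter-Glo luminescence.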
# [13] = qHTS RealTime-Glo MT Cell Viability Assay in HepG2 cells - 24 hour (AID 1224867); also: nearly all actives have a fitted effect of over 50% in size
# How it was run: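 Tox21 10K library screened in qHTS format on HepG2 cells carrying RealTime-Glo reagents. Compounds were added after a 5 h preincubation, and the luminescent signal from continuous culture was measured repeatedly during 40 h treatment.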
# [14] = qHTS RealTime-Glo MT Cell Viability Assay in HEK293 cells - 32 hour (AID 1224868); also: top concentration of the series differs between compounds; nearly all actives have a fitted effect of over 50% in size
# How it was run: (§1)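 Luminescence generated by NanoLuc from substrate produced by living HEK293 cells served as the viability signal. Each value reflects the reading at its stated time point during continuous 40 h compound exposure at 37 C.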
# [15] = A CellTox Green Cytotoxicity Assay to monitor cytotoxicity in HEK293 cells - 0 hour (AID 1224869); also: nearly all actives have a fitted effect of over 50% in size
# How it was run: (§2)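 Homogeneous no-lysis format: HEK293 cell suspension mixed with CellTox Green reagent, seeded, incubated 5 h at 37 C/5% CO2, then dosed by pintool with compound in DMSO.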
# [16] = qHTS RealTime-Glo MT Cell Viability Assay in HepG2 cells - 40 hour (AID 1224870); also: nearly all actives have a fitted effect of over 50% in size
# How it was run: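 HepG2 cells mixed with RealTime-Glo MT reagents (NanoLuc plus cell-permeant prosubstrate) were seeded at 600 cells/well, incubated 5 h at 37 C/5% CO2, then pinned with compounds in DMSO; nonlytic luminescence tracked viability during 40 h treatment.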
# [17] = A CellTox Green Cytotoxicity Assay to monitor cytotoxicity in HEK293 cells - 40 hour (AID 1224871); also: nearly all actives have a fitted effect of over 45% in size
# How it was run: as §2
# [18] = qHTS RealTime-Glo MT Cell Viability Assay in HEK293 cells - 16 hour (AID 1224872)
# How it was run: as §1
# [19] = qHTS assay to identify small molecule antagonists of the estrogen related receptor signaling pathway with the pleiotropic PPARgamma coactivator (PGC) from Tox21 10K library (AID 1224841; call rule not given here; also: potency is read from the fitted curve at half-maximal effect)
# How it was run: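 In the PGC/ERR line, DMSO solutions of test chemicals are pin-delivered to 2,000 cells/well six hours after dispensing. Following eighteen hours' incubation, One-Glo reagent is added and luminescence recorded.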
# [20] = qHTS assay to identify small molecule agonists of the estrogen related receptor (ERR) signaling pathway from Tox21 library (AID 1224849; calls by dose curve; also: nearly all actives have a fitted effect of over 15% in size); conditions: ERR reporter cell line, ONE-Glo luciferase, 18 h
# How it was run: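 Reporter cells (ERR, NTP source) treated with Tox21 10K compounds 18 h, 37 C. Readout: ONE-Glo luminescence, 30 min RT.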
compound,measurement,setting,value
CC(=O)Nc1nnc(S(N)(=O)=O)s1,Potency,[1],inactive
same,Potency,[2],inactive
same,Potency,[3],inactive
same,Potency,[4],inactive
same,Potency,[5],inactive
same,Potency,[6],inactive
same,Potency,[7],inactive
same,outcome,[8],inactive
same,Potency,[9],inactive
same,outcome,[10],inactive
same,outcome,[11],inactive
same,outcome,[12],inactive
same,Potency,[13],inactive
same,Potency,[14],inactive
same,outcome,[15],inactive
same,Potency,[16],inactive
same,Potency,[17],inactive
same,Potency,[18],inactive
NS(=O)(=O)c1cc(C(=O)O)c(NCc2ccco2)cc1Cl,Potency,[1],inactive
same,Potency,[2],inactive
same,Potency,[3],inactive
same,Potency,[4],inactive
same,Potency,[7],inactive
same,Potency,[19],inactive
same,outcome,[8],inactive
same,Potency,[9],inactive
same,outcome,[10],inactive
same,outcome,[11],inactive
same,outcome,[12],inactive
same,Potency,[13],inactive
same,Potency,[14],inactive
same,outcome,[15],inactive
same,Potency,[16],inactive
same,Potency,[17],inactive
same,Potency,[18],inactive
O=c1ccc2ccccc2o1,Potency,[1],inactive
same,Potency,[2],inactive
same,Potency,[3],inactive
same,Potency,[4],inactive
same,Potency,[5],inactive
same,Potency,[6],inactive
same,Potency,[7],inactive
same,outcome,[8],inactive
same,Potency,[9],inactive
same,outcome,[10],inactive
same,outcome,[11],inactive
same,outcome,[12],inactive
same,Potency,[13],inactive
same,Potency,[14],inactive
same,outcome,[15],inactive
same,Potency,[16],inactive
same,Potency,[17],inactive
same,Potency,[18],inactive
O=C(O)CCCCC(=O)O,Potency,[1],inactive
same,Potency,[2],inactive
same,Potency,[3],inactive
same,Potency,[4],inactive
same,Potency,[7],inactive
same,outcome,[8],inactive
same,Potency,[9],inactive
same,outcome,[10],inactive
same,outcome,[11],inactive
same,outcome,[12],inactive
same,Potency,[13],inactive
same,Potency,[14],inactive
same,outcome,[15],inactive
same,Potency,[16],inactive
same,Potency,[17],inactive
same,Potency,[18],inactive
CC(=O)NS(=O)(=O)c1ccc(N)cc1,Potency,[1],inactive
same,Potency,[2],inactive
same,Potency,[3],inactive
same,Potency,[4],inactive
same,Potency,[5],inactive
same,Potency,[6],inactive
same,Potency,[7],inactive
same,Potency,[9],inactive
same,outcome,[10],inactive
same,outcome,[12],inactive
same,Potency,[13],inactive
same,Potency,[14],inactive
same,outcome,[15],inactive
same,Potency,[16],inactive
same,Potency,[17],inactive
same,Potency,[18],inactive
O=C1CN(/N=C/c2ccc([N+](=O)[O-])o2)C(=O)N1,Potency,[2],inactive
same,Potency,[3],27.2 µM (active) and 21.7 µM (active) and 13.3 µM (active)
same,Potency,[4],27.2 µM (active) and 21.7 µM (active) and 21.1 µM (active)
same,Potency,[5],inactive
same,Potency,[6],inactive
same,Potency,[7],54.3 µM (active)
same,Potency,[19],19.3 µM (active) and 24.3 µM (active) and 16.8 µM (active)
same,outcome,[8],inactive
same,Potency,[9],inactive
same,outcome,[10],inactive
same,outcome,[11],inactive
same,outcome,[12],inactive
same,"activity change, positive = activation",[20]; at 42.5 µM (top of the series),-52%
same,"activity change, positive = activation",[20]; at 92.4 µM (top of the series),-64.2% and -59.1%
same,Potency,[13],inactive
same,Potency,[14],inactive
same,outcome,[15],inactive
same,Potency,[16],inactive
same,Potency,[17],inactive
same,Potency,[18],inactive
NC(=O)c1ccccc1O,Potency,[1],inactive
same,Potency,[2],inactive
same,Potency,[3],inactive
same,Potency,[4],inactive
same,Potency,[7],inactive
same,outcome,[8],inactive
same,Potency,[9],inactive
same,outcome,[10],inactive
same,outcome,[11],inactive
same,outcome,[12],inactive
same,Potency,[13],inactive
same,Potency,[14],inactive
same,outcome,[15],inactive
same,Potency,[16],inactive
same,Potency,[17],inactive
same,Potency,[18],inactive
